Structures are written as SMILES. Compounds without any hit were thinned out: in the full panel of roughly 83,000, 20% have a hit.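 The test compound was applied at a single concentration to cells in 96-well plates for 48 hours, and percent growth was recorded.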 Unmarked numbers belong to inactive results. The source made the active and inactive calls. How the source made its calls: active means growth percent below 10; inactive means the rest.

What all share (assay): NCI-60 one-dose screen, 48 h (100 = growth as untreated, 0 = no growth, -100 = all killed)
Common to all, as to conditions: 10 µM unless noted

Assay [1] deals with SR leukemia.
In assay [2] the test system is RPMI-8226 leukemia.
Assay [3] deals with OVCAR-8 ovarian.
Assay [4] relates to OVCAR-5 ovarian.
The subject of assay [5] is OVCAR-4 ovarian.
Assay [6] relates to SK-OV-3 ovarian.
Assay [7] relates to IGROV1 ovarian.
Assay [8] has as its system OVCAR-3 ovarian.
Assay [9] relates to HS 578T breast.
For assay [10], the system named is NCI/ADR-RES ovarian.
Assay [11] deals with BT-549 breast.
In assay [12] the test system is MDA-MB-435 melanoma.
The subject of assay [13] is MCF7 breast.
Assay [14] concerns HCT-116 colon.
The test system of assay [15] is HCC-2998 colon.
The test system of assay [16] is KM12 colon.
Assay [17] deals with T-47D breast.
Assay [18] deals with SW-620 colon.

Take `CCC/C(=N\NC(N)=O)C(OC)OC`: the growth in [1] was 120%; in [2] it was 121%; in assay [3], 98.6%; in [4], 97.1%; in assay [5], 89%; in assay [6], 116%. Besides, the growth in assay [7] is 123%; in [8] it was 104%; in assay [9] it was 125%; in assay [10], 99.6%; in assay [11] it was 110%; in [12], 110%. Also, the growth in assay [13] is 90.8%; in [14] it was 102%; in [15], 99.3%; in assay [16], 97.7%.
As to `O=C1CC2C=CCN2C=C1NC(=O)C1CCCCC1` (stereo not given), the growth in [1] was 103%; in [2], 107%; in assay [3], 109%; in [4] it was 102%; in assay [5], 105%; in [6] it was 111%. Moreover, the growth in assay [8] was 98.9%; in assay [9], 105%; in assay [10], 98.5%; in [17], 84%; in [11], 117%; in assay [12], 102%. The growth in assay [18] is 107%; in assay [13], 92.3%; in [14] it was 94.8%; in [15] it was 88.3%; in assay [16], 96.1%.
Consider `CCCCCCCCn1ccc2cc(NC(=O)Cn3cc(CN4CCC(C)CC4)nn3)ccc21`, for which the growth in assay [1] is -0.808% (active); in [2] it was -40.9% (active); in assay [3], 32.8%; in assay [4], 76.7%; in assay [5] it was 63%; in [6], 79.1%. Besides, the growth in [7] was 39.6%; in assay [8], 14.7%; in assay [9], 59.2%; in assay [10], 63.1%; in [12], -75.6% (active); in assay [18], -72.1% (active). The growth in [13] is 4.43% (active); in [14] it was -18.6% (active); in [16] it was 4.72% (active).
Take `COc1ccc(-c2ccc(-c3ccc(C(=N)N)cn3)s2)cc1`: the growth in assay [1] was 3.22% (active); in assay [2], 20.1%; in assay [3], 65.2%; in [4], 92.5%; in assay [5] it was 113%; in assay [6], 90.6%. For the same compound, the growth in [8] was 83.9%; in [9], 97.4%; in assay [10], 101%; in assay [17] it was 74.3%; in assay [11], 88.1%; in assay [12], 97%. Besides, the growth in assay [18] was 8.29% (active); in [13], 44.1%; in [14] it was -20.8% (active); in [16] it was 61.6%.
`C[Se]C(=O)CC1=C2C=C(F)C=CC2/C(=C\c2ccc(S(C)=O)cc2)C1C` (stereo not given): the growth in assay [1] is 22.5%; in [2] it was -23.9% (active); in assay [3], -66.1% (active); in assay [4] it was 17.6%; in [5], 26.7%; in [6], 6.54% (active). Moreover, the growth in [8] was -7.75% (active); in assay [9] it was 2.31% (active); in assay [10], 2.59% (active); in assay [17], 48.7%; in assay [11], -89.8% (active); in assay [12], -25.9% (active). Moreover, the growth is 4.55% (active) in assay [18]; 15.5% in assay [13]; 7.49% (active) in [14]; 68.9% in assay [15]; 50.1% in assay [16].
`CN1C(=O)N(C)C2C1NC(=S)N2/N=C/C=C/c1ccccc1[N+](=O)[O-]` (stereo not given): the growth in assay [1] is 15.2%; in assay [2], 2.85% (active); in assay [3], 36.3%; in assay [4], 74.9%; in assay [5], 51.1%; in assay [6] it was 27%. The growth in [8] is 8.13% (active); in assay [9], 17.1%; in [10], 29.1%; in [17], 22.4%; in [11], 68.1%; in assay [12] it was -61.7% (active). Besides, the growth was 22.7% in assay [18]; 18.7% in assay [13]; 19.5% in assay [14]; 60.5% in assay [15]; 26.7% in assay [16].
On to `O=C(CCCCl)NNc1nccc(Nc2ccc(S(=O)(=O)Nc3ccncc3)cc2)n1`, for which the growth is 95% in assay [1]; 104% in assay [2]; 106% in [3]; 103% in [4]; 101% in assay [5]; 101% in assay [6]. Moreover, the growth in assay [7] is 101%; in [8] it was 104%; in [9], 112%; in assay [10], 99.8%; in assay [11] it was 120%; in [12] it was 107%. Also, the growth in [18] is 113%; in assay [13] it was 93.4%; in assay [14] it was 97.1%; in [15] it was 103%; in assay [16] it was 101%.
Regarding `O=C(Cn1nnc2ccccc21)N/N=C/c1ccccc1F`, the growth is 96.8% in [1]; 101% in [2]; 95.2% in assay [3]; 108% in assay [4]; 110% in [5]; 98.2% in [6]. The growth is 108% in assay [8]; 81.2% in [9]; 109% in assay [10]; 92% in assay [17]; 101% in assay [11]; 102% in assay [12]. Besides, the growth in [18] was 96.7%; in [13] it was 89.9%; in [14], 101%; in assay [15], 115%; in [16] it was 91.9%.
With `CC(/C=C1\SC(=S)N(CC(=O)NC(Cc2c[nH]c3ccccc23)C(=O)O)C1=O)=C\c1ccccc1` (stereo not given), the growth was 108% in assay [1]; 105% in assay [2]; 100% in [3]; 102% in assay [4]; 101% in [5]; 105% in assay [6]. Moreover, the growth is 101% in [7]; 108% in [8]; 103% in assay [9]; 103% in assay [10]; 105% in assay [11]; 104% in assay [12]. For the same compound, the growth in assay [18] was 104%; in assay [13], 94.8%; in assay [14] it was 112%; in [15], 103%; in assay [16], 107%.
Regarding `C=C(CO)[C@@H]1CC[C@]2(COC3CCCCO3)CC[C@]3(C)[C@H](CC[C@@H]4[C@@]5(C)C=C(C=O)C(=O)C(C)(C)[C@@H]5CC[C@]43C)[C@@H]12` (stereo not given in full), the growth is -49.9% (active) in assay [1]; -35% (active) in assay [2]; -69% (active) in [3]; -75.5% (active) in [4]; -63.8% (active) in [5]; -95.8% (active) in assay [6]. The growth in assay [8] was -68.8% (active); in [9] it was -52.3% (active); in [10], -37.5% (active); in assay [17], -80.3% (active); in assay [11] it was -88.6% (active); in assay [12], -83.9% (active). For the same compound, the growth in assay [18] was -64.6% (active); in assay [13], -73.2% (active); in assay [14], -89.3% (active); in assay [15], -87.5% (active); in assay [16], -43% (active).
Regarding `O=C(CCCCCCN1CC(=O)N2[C@@H](C3CCCCC3)c3[nH]c4ccccc4c3C[C@H]2C1=O)NO`, the growth in assay [1] was 11.5%; in assay [2], 39.5%; in [3], 54.1%; in [4], 66.6%; in [5] it was 84.6%; in [6], 71.5%. The growth in [8] is 71.1%; in [9] it was 70.2%; in assay [10], 105%; in [17], 44.2%; in [11] it was 80.6%; in assay [12], 60.6%. For the same compound, the growth is 47% in assay [18]; 51.6% in assay [13]; 27% in assay [14]; 94% in assay [15]; 81.3% in assay [16].
With `COC(c1ccc2ccccc2c1)C(C)C(F)F` (stereo not given), the growth was 92% in [1]; 98.8% in assay [2]; 99.4% in assay [3]; 95.5% in assay [4]; 109% in assay [5]; 87.5% in [6]. The growth in [7] is 100%; in assay [8], 114%; in assay [9], 116%; in assay [10], 107%; in assay [11] it was 95%; in [12] it was 96%. Also, the growth in [18] is 106%; in [13], 109%; in assay [14], 87.7%; in [15], 114%; in assay [16], 107%.
Take `CCOC(=O)c1c(NC(=O)c2ccc(OC)cc2)sc2c(CN(C)C)c(O)ccc12`: the growth in [1] is -21.5% (active); in assay [2] it was 15.8%; in [3], 84.2%; in assay [4], 90.6%; in [5], 85.2%; in [6], 99.6%. Also, the growth was 106% in [8]; 88.9% in assay [9]; 84.5% in [10]; 77.3% in [17]; 95.5% in [11]; 68.8% in [12]. For the same compound, the growth in [18] was 70.4%; in assay [13] it was 70.4%; in [14], 51.3%; in [15], 23.1%; in assay [16] it was 81.8%.
As to `C#CCOc1cccc(-c2ncc3cc(NC(=O)CCl)ccc3n2)c1`, the growth in [1] is -28.2% (active); in assay [2] it was -24.9% (active); in assay [3], 6.25% (active); in assay [4], -58.8% (active); in [5] it was -28.2% (active); in assay [6], 76.8%. For the same compound, the growth in [7] is -52.7% (active); in assay [8] it was -51.2% (active); in [9], 31.7%; in assay [10], 7.12% (active); in assay [12], 2.74% (active); in assay [18], -58.3% (active). The growth is -21.6% (active) in assay [13], -26.9% (active) in assay [14], -7.49% (active) in assay [15] and 14.2% in assay [16].
For `CCC(C)Nc1ccc(NC(C)CC)cc1` (stereo not given), the growth in assay [1] is 76.1%; in assay [2], 65.8%; in assay [3], 89.2%; in assay [4] it was 103%; in assay [5], 84.1%; in assay [6], 98.4%. For the same compound, the growth is 28.6% in [8]; 110% in assay [9]; 94.5% in assay [10]; 79.7% in [17]; 85.4% in [11]; 95.3% in [12]. Moreover, the growth in assay [18] is 106%; in assay [13], 47.2%; in assay [14], 28.2%; in assay [15], 80.2%; in [16], 112%.
Regarding `O=C(c1ccc(F)c(Cl)c1)N1c2ccccc2Sc2ccccc21`, the growth was 34% in [1]; 52.6% in [2]; 89.9% in assay [3]; 87.3% in [4]; 80.1% in [5]; 89.2% in assay [6]. The growth in assay [7] was 71.2%; in [8] it was 63.2%; in assay [9], 79.3%; in [10] it was 39.8%; in assay [12], 8.14% (active); in assay [18] it was 33.9%. For the same compound, the growth is 51.2% in [13], 31.4% in assay [14] and 39.6% in [16].

The record behind these values is PubChem BioAssay (NCI).
